Growth data for eleven molecules are collected here from PubChem BioAssay (NCI).

Assay in all cases: NCI-60 one-dose screen, 48 h (100 = growth as untreated, 0 = no growth, -100 = all killed)
In experiment [1] the test system is HCT-15 colon. To be noted: 10 µM.
Experiment [2] deals with HT29 colon. As to conditions: 10 µM.
Experiment [3] relates to SNB-75 CNS. To be noted: 10 µM.
Experiment [4] has as its system SNB-19 CNS. As to conditions: 10 µM.
Experiment [5] deals with U251 CNS. As to conditions: 10 µM.
In experiment [6] the test system is PC-3 prostate. To be noted: 10 µM.
For experiment [7], the system named is SK-MEL-5 melanoma. As to conditions: 10 µM.
In experiment [8] the test system is UACC-62 melanoma. To be noted: 10 µM unless noted.
Experiment [9] deals with LOX IMVI melanoma. To be noted: 10 µM.
The test system of experiment [10] is SK-MEL-28 melanoma. To be noted: 10 µM.

Several values for one entry are separate records, joined by “and”; a condition that tells them apart may be missing. Equal entries are not always repeated. Compounds without any hit were thinned out: in the full panel of roughly 83,000, 20% have a hit.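 Values shown are percent growth following 48 h exposure of cells in 96-well plates to a single concentration of compound; below 10 was considered active.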 Activity calls are given as the source filed them.

Take `C=C1C(=O)O[C@@H]2C[C@@H](C)[C@@H]3C=CC(=O)[C@@]3(C)[C@@H](O)[C@H]12`: the growth in experiment [1] was -83.7% (active); in experiment [2] it was -66% (active); in [3], -94.8% (active); in [4] it was -63.7% (active); in [5], -100% (active); in experiment [6], -62% (active). Besides, the results for the growth in [7], in experiment [8] and in [9] were -93.5% (active), -61.4% (active) and -97% (active), respectively.

`CC[C@@H](C)[C@@H]1NC(=O)C(NC(=O)C(CC(C)C)N(C)C(=O)C2CCCN2C(=O)C(C)O)C(C)OC(=O)C(Cc2ccc(OC)cc2)N(C)C(=O)C2CCCN2C(=O)C(CC(C)C)NC(=O)C(C)C(=O)C(C(C)C)OC(=O)C[C@H]1O` (some centres not stated): the growth is -32.7% (active) in experiment [1]; -53.2% (active) in experiment [2]; -95.7% (active) in experiment [3]; -44% (active) in experiment [4]; -43.8% (active) in experiment [5]; -37.2% (active) in experiment [6]. In addition, the growth is -98.1% (active) in experiment [7], -68.9% (active) in [8] and -70.2% (active) in [9].

In the case of `NC(=O)c1cc([N+](=O)[O-])c(Cl)c([N+](=O)[O-])c1`, the growth in [1] was 45.5% (inactive); in [2], -7.93% (active); in experiment [3], 98.6% (inactive); in [4] it was 107% (inactive); in [5], 69.4% (inactive); in experiment [6], 62.2% (inactive). In addition, the growth in [7] is 107% (inactive); in experiment [8] it was 100% (inactive); in experiment [9], 24.7% (inactive); in [10], 118% (inactive).

For the molecule `Oc1ccccc1-c1ccccc1`, the growth in [1] is 104% (inactive) and 94.6% (inactive); in experiment [2] it was 97% (inactive) and 98.8% (inactive); in experiment [3], 97.4% (inactive) and 79.2% (inactive); in experiment [4], 101% (inactive) and 93.4% (inactive); in [5], 99% (inactive) and 98.1% (inactive); in experiment [6], 94.4% (inactive) and 98.6% (inactive). In addition, the growth is 102% (inactive) and 97.7% (inactive) in experiment [7]; 98.5% (inactive) and 96% (inactive) in experiment [8]; 92.3% (inactive) and 108% (inactive) in [9]; 112% (inactive) and 102% (inactive) in [10].

Take `O=c1[nH]c2ccccc2n1C1CCN(CCCC(c2ccc(F)cc2)c2ccc(F)cc2)CC1`: the growth in experiment [1] is 37.7% (inactive) and -3.08% (active); in experiment [2], 9.69% (active) and -2.65% (active); in experiment [3] it was 77.1% (inactive) and 106% (inactive); in experiment [4], 77.9% (inactive) and 68.2% (inactive); in experiment [5], -1.25% (active) and 17.5% (inactive); in [6] it was -21.4% (active) and 21.3% (inactive). Also, the growth in experiment [7] was 23.6% (inactive) and -86.5% (active); in [8], 38.4% (inactive) and 30.3% (inactive); in experiment [9], 15.6% (inactive) and -22.7% (active); in experiment [10], 82.2% (inactive) and -53.2% (active).

As to `COc1cc(/C=C(/C)[N+](=O)[O-])ccc1O`, the growth in experiment [1] is -48.3% (active) and 1.2% (active); in [2] it was 3.02% (active) and -26.9% (active); in experiment [3] it was 74.3% (inactive) and 1.18% (active); in experiment [4], 81.5% (inactive) and 75.1% (inactive); in experiment [5] it was 25.4% (inactive) and 28% (inactive); in [6], 60.7% (inactive) and 56.6% (inactive). For the same molecule, the growth in experiment [7] was 82.3% (inactive) and 64.6% (inactive); in experiment [8], 55.4% (inactive) and -53.8% (active); in experiment [9] it was -25.7% (active) and -73.2% (active); in experiment [10], 33.1% (inactive) and -9.24% (active).

Turning to `S=C=NCCc1ccccc1`, the growth in [1] is 51.7% (inactive); in experiment [2], 31.9% (inactive); in experiment [3], 54.2% (inactive); in experiment [4], 54.3% (inactive); in experiment [5] it was 46.5% (inactive); in experiment [6], 64.2% (inactive). Besides, the growth was -28.2% (active) in [7], 55% (inactive) in experiment [8] and 32.2% (inactive) in experiment [9].

`COS(=O)(=O)c1ccccc1`: the growth in experiment [1] is 108% (inactive); in experiment [2] it was 110% (inactive); in experiment [3], 95.2% (inactive); in experiment [4], 110% (inactive); in experiment [5], 96.4% (inactive); in experiment [6] it was 102% (inactive). Besides, the growth in experiment [7] was 108% (inactive); in experiment [8] it was 102% (inactive); in experiment [9] it was 102% (inactive); in [10], 113% (inactive).

In the case of `COc1cc([C@@H]2c3cc4c(c(O)c3C[C@H]3COC(=O)[C@@H]32)OCO4)cc(OC)c1OC`, the growth in experiment [1] was 10.2% (inactive); in [2] it was 12.9% (inactive); in [3], 24% (inactive); in experiment [4] it was 7.28% (active); in experiment [5], 23.8% (inactive); in [6] it was -0.628% (active). In addition, the growth is -42.8% (active) in experiment [7], 64.3% (inactive) in experiment [8], 19.9% (inactive) in experiment [9] and 54.3% (inactive) in experiment [10].

Turning to `CN(C)CC1(N)C(=O)NC(=O)NC1=O`, the growth in experiment [1] is 102% (inactive); in experiment [2], 99.6% (inactive); in experiment [3], 89.7% (inactive); in experiment [4], 102% (inactive); in experiment [5], 96.3% (inactive); in experiment [6], 93.5% (inactive). Further, the growth was 95.1% (inactive) in [7], 97.5% (inactive) in experiment [8], 104% (inactive) in [9] and 95.1% (inactive) in experiment [10].

With `O=C1C(=O)c2ccccc2-c2ccccc21`, the growth is -69.5% (active) in experiment [1]; -16.1% (active) in experiment [2]; -100% (active) in experiment [3]; -78.6% (active) in [4]; -87.8% (active) in [5]; -47% (active) in experiment [6]. Moreover, the growth in experiment [7] was -95.7% (active); in experiment [8], -67.4% (active); in [9], -58.5% (active); in experiment [10] it was -91.2% (active).
